Four molecules from PubChem BioAssay can be followed below.

A word on the inhibition: it is the change of the read-out against control, counted positive when it falls.

Assay [1] in a line: Wnt pathway potentiators raising nuclear beta-catenin – imaging, WNT3A-conditioned medium, mouse C2C12, NPC library, primary screen (AID 1117326; in the data active means nuclear beta-catenin stimulation mostly above about 4.2%, no sharp cut-off; inactive means mostly below about 10%). Conditions: stronger effect = higher value.
Assay [2] can be described thus: stimulators of insulin release from INS-1E, primary screen, cell-based, 5 mM glucose, NPC library (AID 1117329;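 active means compound raises insulin release from rat beta cells at 5 mM glucose, no numeric limit stated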). The following applies: rat INS-1E insulin secretion, at 10 µM, stronger effect = higher value.
The nature of assay [3]: growth inhibition of GSK3B-pretreated HCT116 cells – cell-based, CellTiter-Glo, 0.2 to 20 µM (AID 1117336;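 active means compounds lowering colon cancer cell viability after pretreatment blocking the GSK3B kinase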). Conditions: HCT116 viability after GSK3B inhibitor, at 20 µM, stronger effect = higher value. On the technique in general: Cellular ATP, detected with luciferase, serves as a proxy for viable cell number.
Assay [4] is described as follows: inhibition of endothelial tube formation, primary screen, imaging, VEGF stimulated, CD31 staining, tube area, NPC library (AID 1117340;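 active means compound that reduces growth-factor-driven endothelial tube area in a mixed cell culture, no cutoff stated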). Conditions: VEGF-stimulated ADSC/ECFC co-culture, at 10 µM, stronger effect = higher value.
Assay [5] can be described thus: GLP1 release stimulators, primary, NCI-H716, NPC library (AID 1117341;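 active means compound raises GLP1 secretion from the human gut endocrine cells, with no numeric limit stated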). The following applies: NCI-H716 cells, at 10 µM, stronger effect = higher value.
The nature of assay [6]: HCT116 colon cancer cell growth inhibition, primary screen, CellTiter-Glo luminescence, NPC library (AID 1117342;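 active means compounds that lower survival of HCT116 colon cancer cells in the luminescence readout, no numeric limit stated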). Conditions: at 20 µM (top of the series).
Assay [7] in a line: reduced SW480 viability measured with CellTiter-Glo, NPC library, primary (AID 1117343;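 active means compounds that lower viability of the colon cancer cells in the luminescence readout, with no numeric limit stated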). The following applies: CellTiter-Glo luminescence; at 20 µM (top of the series).
A short description of assay [8]: NPC library primary testing for decreased DLD-1 cell viability via CellTiter-Glo (AID 1117346;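 active means compounds that lower survival of DLD-1 colon cancer cells in the luminescence readout, no cutoff given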). Conditions: DLD-1 viability, CellTiter-Glo luminescence; at 20 µM (top of the series).
Assay [9] deals with 6-phosphogluconate dehydrogenase, decarboxylating (Homo sapiens) (UniProt P52209). Put plainly: inhibition of human phosphogluconate dehydrogenase – biochemical, recombinant enzyme, NADPH absorbance, primary screen (AID 1159550;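 active means at least 20% inhibition of 6-phosphogluconate dehydrogenase activity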). Conditions: recombinant 6PGD, NADPH absorbance 341 nm; at 10 µM; stronger effect = higher value.
6-phosphogluconate dehydrogenase, decarboxylating (Homo sapiens), sequence (P52209 whole entry, looked up): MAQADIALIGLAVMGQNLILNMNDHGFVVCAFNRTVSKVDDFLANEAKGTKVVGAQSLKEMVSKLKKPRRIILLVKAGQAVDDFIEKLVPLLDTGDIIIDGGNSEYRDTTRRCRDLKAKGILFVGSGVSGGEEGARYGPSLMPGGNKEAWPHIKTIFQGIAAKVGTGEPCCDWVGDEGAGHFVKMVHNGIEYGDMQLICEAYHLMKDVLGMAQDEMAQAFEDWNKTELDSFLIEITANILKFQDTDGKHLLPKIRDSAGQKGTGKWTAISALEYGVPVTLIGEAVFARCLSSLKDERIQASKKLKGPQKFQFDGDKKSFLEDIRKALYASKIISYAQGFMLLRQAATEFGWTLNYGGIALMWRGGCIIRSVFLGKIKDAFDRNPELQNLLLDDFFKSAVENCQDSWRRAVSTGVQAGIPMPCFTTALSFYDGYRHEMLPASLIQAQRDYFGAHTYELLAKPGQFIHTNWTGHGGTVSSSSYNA
Assay [10] is described as follows: modulation of C. elegans fzo-1 (AID 1259413; call rule not given here;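 further: fzo-1 mutant C. elegans worms in liquid wells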). Conditions: C. elegans fzo-1 modulator screen, mean read-out; stronger effect = higher value.
Assay [11] is described as follows: EMT-state selective cytotoxicity in co-culture – imaging, PC-3E GFP, TEM4-18 mCherry, primary screen (AID 1345086;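 active means compounds killing one labelled cell type while sparing the other, by normalised counts and ratio limits, not self-fluorescent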;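 on all read-outs here: cells exposed to compound for 72 h before imaging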;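 on red/green cell ratio (normalised): normalised mesenchymal count divided by normalised epithelial count so high means epithelial killing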). The following applies: PC-3E GFP / TEM4-18 mCherry co-culture, imaging cell counts, at 1 µM; for red/green cell ratio (normalised): actives lie on both sides, counts scaled to control wells, 1 = unselective.
Assay [12] is described as follows: MELAS cybrid and Rieske KO viability enhancers – cell-based, MELAS cybrids, Rieske KO mouse fibroblasts, CellTiter-Glo, primary screen (AID 1508586;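 active means mean z-score across replicates of 1.96 or higher in either the MELAS or the Rieske mutant cell line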;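 further: z relative to plate mean and SD of compound and empty wells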). The following applies: low glucose.
Assay [13] has as its target NAD(+) hydrolase SARM1 (Homo sapiens) (UniProt Q6SZW1). Put plainly: blocking NAD cleavage by SARM1 SAM-TIR – cell lysate, NAD-Glo luminescence (AID 1508614;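 active means compound whose remaining NAD level is above about 45 nM, limit read from the data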). The following applies: SAM-TIR HEK293T lysate NADase, at 1 µM, stronger effect = higher value.
Assay [14] has as its target Mitogen-activated protein kinase 7 (Homo sapiens) (UniProt Q13164). The experiment in a line: Gal4-ERK5 driven luciferase induction – cell-based, HTS, primary screen (AID 1508626;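 active means luciferase signal above three times the same-plate solvent-only control wells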;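 further: luciferase driven by Gal4-ERK5 fusion binding five Gal4 sites before minimal TATA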). The following applies: HeLa Gal4-ERK5 transactivation, 18 h, at 5 µM, stronger effect = higher value.
The test system of assay [15] is F380Y. Put plainly: BK channel mutant inhibitors and activators – cell-based, U2OS BacMam, thallium flux, beta subunits, selectivity assay, profiling panel (AID 1259406).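 Further: initial slope of Thallos dye fluorescence rise after thallium is added; log ratio against the mean of 0.3% DMSO vehicle wells on the same plate.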 Conditions: U2OS BacMam BK variants, at 30 µM.
For assay [16], the system named is F380Y/beta1. Described as above. The following applies: U2OS BacMam BK variants, at 30 µM.
Assay [17] concerns F380Y/beta2Delta. The assay is described as above. The following applies: U2OS BacMam BK variants, at 30 µM.
The subject of assay [18] is F380Y/beta4. The assay is described as above. Conditions: U2OS BacMam BK variants, at 30 µM.
Assay [19] addresses Calcium-activated potassium channel subunit alpha-1 (Homo sapiens) + Leucine-rich repeat-containing protein 26 (Homo sapiens) (UniProt Q12791+Q2I0M4). The description is as above. The following applies: U2OS BacMam BK variants, F380Y/Slo1WT/gamma1, at 30 µM.
The mark [20] stands for this setting: measured here: epithelial PC-3E GFP cell survival.
Where [21] appears, read: measured here: mesenchymal TEM4-18 mCherry cell survival.
[22] abbreviates: MELAS cybrid survival, CellTiter-Glo 48 h, stronger effect = higher value.
Setting [23] is: Rieske KO mouse fibroblast survival, CellTiter-Glo 72 h.

Several values for one entry are separate records, joined by “and”; a condition that tells them apart may be missing. Equal values may be shown once. Some structures have more than one record in an assay (separate samples or runs), and their calls can disagree. Activity calls are given as the source filed them.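 How the source made its calls, unless noted: active means thallium flux through the channel raised or lowered by more than 3 SD from vehicle-only wells, actives on both sides; inactive means the rest.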

Calcium-activated potassium channel subunit alpha-1 (Homo sapiens) + Leucine-rich repeat-containing protein 26 (Homo sapiens), sequence (Q2I0M4 whole entry, looked up, one chain of several): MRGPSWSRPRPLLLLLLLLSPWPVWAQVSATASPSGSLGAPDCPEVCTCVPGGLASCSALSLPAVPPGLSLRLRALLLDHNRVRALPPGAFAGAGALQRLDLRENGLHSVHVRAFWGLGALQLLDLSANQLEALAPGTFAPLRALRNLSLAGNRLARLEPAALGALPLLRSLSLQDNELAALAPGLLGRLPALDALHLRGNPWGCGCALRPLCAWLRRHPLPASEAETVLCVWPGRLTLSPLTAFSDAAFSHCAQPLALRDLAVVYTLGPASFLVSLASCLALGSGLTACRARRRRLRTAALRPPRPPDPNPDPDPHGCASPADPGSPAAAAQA
Mitogen-activated protein kinase 7 (Homo sapiens), sequence (Q13164 whole entry, looked up, the tested form may be a part): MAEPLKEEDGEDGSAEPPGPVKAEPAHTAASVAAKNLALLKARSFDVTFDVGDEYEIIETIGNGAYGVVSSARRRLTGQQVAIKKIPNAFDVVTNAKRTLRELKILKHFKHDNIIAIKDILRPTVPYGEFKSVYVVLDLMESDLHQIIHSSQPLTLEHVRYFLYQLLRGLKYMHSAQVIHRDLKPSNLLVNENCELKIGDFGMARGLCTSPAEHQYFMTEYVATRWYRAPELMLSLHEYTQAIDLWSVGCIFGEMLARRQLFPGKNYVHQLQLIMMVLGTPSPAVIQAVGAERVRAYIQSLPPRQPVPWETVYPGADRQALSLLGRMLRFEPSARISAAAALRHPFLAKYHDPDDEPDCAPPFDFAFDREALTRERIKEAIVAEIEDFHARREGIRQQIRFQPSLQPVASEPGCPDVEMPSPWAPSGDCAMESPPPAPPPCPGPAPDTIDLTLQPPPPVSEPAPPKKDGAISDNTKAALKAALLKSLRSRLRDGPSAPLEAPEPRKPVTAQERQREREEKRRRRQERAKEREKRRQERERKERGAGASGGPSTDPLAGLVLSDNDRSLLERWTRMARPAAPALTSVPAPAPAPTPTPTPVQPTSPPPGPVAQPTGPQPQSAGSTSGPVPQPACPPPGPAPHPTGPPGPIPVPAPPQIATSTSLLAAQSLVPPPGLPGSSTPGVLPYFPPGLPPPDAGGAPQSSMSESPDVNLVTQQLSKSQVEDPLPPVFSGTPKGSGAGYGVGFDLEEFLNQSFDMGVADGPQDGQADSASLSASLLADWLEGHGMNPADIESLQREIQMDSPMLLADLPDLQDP
NAD(+) hydrolase SARM1 (Homo sapiens), sequence (Q6SZW1 whole entry, looked up, the tested form may be a part): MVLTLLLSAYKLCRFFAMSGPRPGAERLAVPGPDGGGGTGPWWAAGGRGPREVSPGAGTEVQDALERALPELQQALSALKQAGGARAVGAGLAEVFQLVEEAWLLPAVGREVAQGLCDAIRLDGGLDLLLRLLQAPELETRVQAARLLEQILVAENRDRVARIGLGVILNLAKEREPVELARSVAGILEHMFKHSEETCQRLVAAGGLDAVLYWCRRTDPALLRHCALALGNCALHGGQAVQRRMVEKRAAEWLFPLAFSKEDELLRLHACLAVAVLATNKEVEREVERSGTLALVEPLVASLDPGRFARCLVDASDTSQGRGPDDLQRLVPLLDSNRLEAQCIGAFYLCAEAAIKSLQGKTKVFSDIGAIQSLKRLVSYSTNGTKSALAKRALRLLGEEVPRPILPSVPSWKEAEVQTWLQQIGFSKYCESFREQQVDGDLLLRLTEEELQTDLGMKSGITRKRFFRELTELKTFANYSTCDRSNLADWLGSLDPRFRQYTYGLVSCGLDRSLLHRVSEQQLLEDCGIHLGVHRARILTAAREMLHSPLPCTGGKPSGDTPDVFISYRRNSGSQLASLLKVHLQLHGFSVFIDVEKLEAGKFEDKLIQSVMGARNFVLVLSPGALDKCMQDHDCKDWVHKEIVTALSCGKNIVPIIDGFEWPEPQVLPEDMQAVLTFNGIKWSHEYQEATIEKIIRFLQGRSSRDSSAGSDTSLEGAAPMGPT

On to `CN(C)CCCN1c2ccccc2Sc2ccc(Cl)cc21`, for which the nuclear beta-catenin stimulation in assay [1] (at 10 µM) is 5.5% (inactive); in [1] (stimulation, at 2 µM), 0.9%. In assay [2], the insulin secretion stimulation was 8.9% (inactive). Further, the viability decrease in assay [3] was 82% (active). Further, in assay [4], the tube area decrease was 68.7% (active). In addition, the GLP1 secretion stimulation in assay [5] was 15.5% (inactive). Also, the inhibition of viability in [6] is 96.1% (active). For the same molecule, the viability decrease (inhibition) in assay [7] was 128% (active); in assay [8] it was 93.1% (active). Moreover, the inhibition in [9] is 10.5% (inactive). Also, the mean signal in assay [10] was 252 (inactive). Moreover, the red/green cell ratio (normalised) in [11] is 1.34 (inactive). The normalised cell number in assay [11] (setting [20]) came to 0.97; in [11] (setting [21]), 1.3. The z-score in assay [12] (setting [22]) is 2.27 (active) and 0.163 (inactive) and 0.651 (inactive); in [12] (setting [23]), -0.778 and 0.446 and 0.902. In addition, the remaining NAD in assay [13] was 10 nM (inactive). Moreover, the luciferase signal in assay [14] was 68 AU (inactive). The log fold change Tl+ flux in assay [15] was 0.156 (active); in [16], -0.176 (active); in [17], 0.221 (active); in assay [18] it was 0.171 (active); in assay [19], 0.0114 (inactive).

As to `CC(=O)Nc1nnc(S(N)(=O)=O)s1`, the nuclear beta-catenin stimulation in assay [1] (at 10 µM) is 0.1% (inactive); in [1] (stimulation, at 2 µM), -0.2%. The insulin secretion stimulation in assay [2] is -1.1% (inactive). In addition, the viability decrease in assay [3] is -1.8% (inactive). For the same molecule, the tube area decrease in assay [4] was -16.7% (inactive). Further, the GLP1 secretion stimulation in assay [5] is 1.4% (inactive). For the same molecule, the inhibition of viability in assay [6] is 1.7% (inactive). Besides, the viability decrease (inhibition) was 31.5% (inactive) in [7] and 6.2% (inactive) in assay [8]. For the same molecule, the inhibition in [9] was -4.83% (inactive). The mean signal in [10] is 242 (inactive). Further, the red/green cell ratio (normalised) in [11] was 1.26 (inactive). The results for the normalised cell number in assay [11] (setting [20]) and in assay [11] (setting [21]) were 0.92 and 1.17, respectively. The z-score is -0.627 (inactive) in assay [12] (setting [22]) and 0.11 in [12] (setting [23]). Also, the remaining NAD in assay [13] is 10 nM (inactive). For the same molecule, in [14], the luciferase signal was 44 AU (inactive). Further, the log fold change Tl+ flux was 0.0439 (inactive) in [15]; 0.0405 (inactive) in assay [16]; 0.0368 (inactive) in [17]; 0.0426 (inactive) in [18]; -0.0199 (inactive) in [19].

Regarding `CCCNC(C)C(=O)Nc1ccccc1C` (configuration not stated), the nuclear beta-catenin stimulation in [1] (at 10 µM) is 2.8% (inactive); in assay [1] (stimulation, at 2 µM) it was 0.2%. Besides, the insulin secretion stimulation in assay [2] was -0.2% (inactive). Moreover, the viability decrease in assay [3] is -19.3% (inactive). Further, the tube area decrease in assay [4] was -7.6% (inactive). Further, the GLP1 secretion stimulation in assay [5] was -2.8% (inactive). For the same molecule, in assay [6], the inhibition of viability is -6.47% (inactive). The viability decrease (inhibition) is 14.5% (inactive) in [7] and -13.2% (inactive) in assay [8]. Also, in [9], the inhibition is 10.3% (inactive). In addition, in assay [10], the mean signal was 270 (inactive). In addition, the red/green cell ratio (normalised) in assay [11] is 1.41 (inactive). Besides, the normalised cell number was 0.93 in [11] (setting [20]) and 1.32 in assay [11] (setting [21]). Besides, the z-score in assay [12] (setting [22]) is 0.649 (inactive) and 0.0198 (inactive) and 0.84 (inactive); in assay [12] (setting [23]), -0.309 and -0.0551 and 0.281. In addition, the remaining NAD in assay [13] is 10 nM (inactive). The luciferase signal in assay [14] is 232 AU (inactive). The log fold change Tl+ flux in assay [15] was 0.0152 (inactive); in assay [16], 0.00249 (inactive); in assay [17], 0.0464 (inactive); in assay [18] it was 0.0146 (inactive); in assay [19], -0.0185 (inactive).

Turning to `OCCN1CCN(CCCN2c3ccccc3Sc3ccc(Cl)cc32)CC1`, the nuclear beta-catenin stimulation in assay [1] (at 10 µM) was 73.5% (active); in assay [1] (stimulation, at 2 µM), 2.8%. For the same molecule, the insulin secretion stimulation in assay [2] is 3.5% (inactive). Moreover, the viability decrease in assay [3] is 99.5% (active). Further, in assay [4], the tube area decrease was 104% (active). Besides, in [5], the GLP1 secretion stimulation was 45% (active). In addition, in [6], the inhibition of viability was 100% (active). Also, the viability decrease (inhibition) in assay [7] is 116% (active); in assay [8] it was 101% (active). In addition, the inhibition in [9] was 10.3% (inactive). Besides, the mean signal in assay [10] is 256 (inactive). In [11], the red/green cell ratio (normalised) is 1.35 (inactive). Further, the normalised cell number in [11] (setting [20]) was 0.97; in [11] (setting [21]), 1.32. In addition, the z-score in [12] (setting [22]) was 0.299 (inactive); in assay [12] (setting [23]) it was 0.539. Moreover, in assay [13], the remaining NAD is 10 nM (inactive). Besides, the luciferase signal in assay [14] was 44 AU (inactive). The log fold change Tl+ flux was 0.23 (active) in [15]; 0.097 (inactive) in [16]; 0.336 (active) in assay [17]; 0.284 (active) in assay [18]; -0.0145 (inactive) in assay [19].
